Test results from the OligoGym collection.
Note: reference of the scale not given here.

The sequences below were run against PHF23 (assay: pooled miR-30 sensor sort-seq; sequence = guide strand). Conditions: shRNA.
TATGCCAAAACAAAACTGCAGA was tested, and the sensor-assay potency score (higher = more potent) was -0.479. Work on TACCATGATGTCCTCGTCCATG yielded a sensor-assay potency score (higher = more potent) of -1.2. Work on TTCTTGCTCTTCTTGATTCGAG yielded a sensor-assay potency score (higher = more potent) of -0.558.

What follows are sequences tested against PHF8 in the same assay as above. Conditions: shRNA.
TTGAGCTGCATCTCGATGTTAA was tested, and the sensor-assay potency score (higher = more potent) was -0.768. TTTGCTATCTTGGTTCGCCGAG showed a sensor-assay potency score (higher = more potent) of -0.492. TTTGTCAGAACCAACATAGTGT showed a sensor-assay potency score (higher = more potent) of 0.088. In the case of TCACACTCGATCATGAAGCGGG, the sensor-assay potency score (higher = more potent) is reported as 0.234. With AACACTTGTAGCACTTGTCCAC the sensor-assay potency score (higher = more potent) was -0.0267. TTGGATAAACTCTTCACCCTTT gave a sensor-assay potency score (higher = more potent) of 0.593. TTGCTTTCTGGAAAGAGCCTGT was tested, and the sensor-assay potency score (higher = more potent) was -0.163. With TTCAACACCAACACAACTGCCA the sensor-assay potency score (higher = more potent) was 0.225. For TTCCAAACTAATGACATTGAGG, the sensor-assay potency score (higher = more potent) was -0.716. TTGCTATCTTGGTTCGCCGAGA gave a sensor-assay potency score (higher = more potent) of -0.723. Work on TTTCACAAAATCACCAAGCTTC yielded a sensor-assay potency score (higher = more potent) of 0.0269. With TTCTGCTTGAACGATGACCTGT the sensor-assay potency score (higher = more potent) was 0.147.

The sequences below were run against PIK3AP1 in the same assay as above. Conditions: shRNA.
With TTACTTGTGCTACTTGCTGTGC the sensor-assay potency score (higher = more potent) was -0.439. Sequence AAGTCTAGGAACTCCTCGCTGT has a sensor-assay potency score (higher = more potent) of 0.0251. Sequence TTGCCTTCTAAAAACTTGCGGA has a sensor-assay potency score (higher = more potent) of -0.361. TTAAGGTCAACAGTCATGCTAT showed a sensor-assay potency score (higher = more potent) of -0.337. TTGTCATCATATCTTCTTCTTC gave a sensor-assay potency score (higher = more potent) of -0.605. With TAGCCGTTTAAGATTTTCCTGC the sensor-assay potency score (higher = more potent) was -0.144. TAGACGATGAGGATGTCGCATC was tested, and the sensor-assay potency score (higher = more potent) was -0.908. In the case of TACTCGTCGATGAACTGCCGCA, the sensor-assay potency score (higher = more potent) is reported as -0.193. With TTCTTCAGTCCATACTTCGCAG the sensor-assay potency score (higher = more potent) was -0.885. For TTTAATGTGACTCTTGAGCATG, the sensor-assay potency score (higher = more potent) was -0.893. In the case of TTCCTCTTTAATGTGACTCTTG, the sensor-assay potency score (higher = more potent) is reported as -0.151. Sequence TTCGATTAAGTCTTCATCCTTT has a sensor-assay potency score (higher = more potent) of 0.829.

These sequences were tested against PIK3R4 in the same assay as above. Conditions: shRNA.
Sequence TTACAGTAGACATCAGCTGTAC has a sensor-assay potency score (higher = more potent) of 0.0221. For TTCCTTTAAAACACTGAGCAGA, the sensor-assay potency score (higher = more potent) was -0.752. Work on TATCTGAAAAATAACTCTCTAC yielded a sensor-assay potency score (higher = more potent) of -0.529. TTATTTTCATATCTGAGCCAGC gave a sensor-assay potency score (higher = more potent) of -0.787. TAAACTAGTCAAGTACATCTTA showed a sensor-assay potency score (higher = more potent) of 0.418. In the case of TTTTATTTAGCACTTGTTCAGG, the sensor-assay potency score (higher = more potent) is reported as -0.266. TTCAATTTTATTTAGCACTTGT showed a sensor-assay potency score (higher = more potent) of 0.585. Work on TTTTGTAGCAGTCCTAACTGGC yielded a sensor-assay potency score (higher = more potent) of -0.0245. Sequence TAATAGCTTACAACCATCTTTT has a sensor-assay potency score (higher = more potent) of -0.784. For TTGTCTCGCACATACTGCCTAA, the sensor-assay potency score (higher = more potent) was -0.86. TAGCAAAGTAACAACTTTCTGC gave a sensor-assay potency score (higher = more potent) of 0.5.
